# Screening results deposited in PubChem by National Center for Advancing Translational Sciences (NCATS).
# The sample as a whole holds a higher share of hits than the screen did.
# nsP2pro primary – CHIKV nsP2 protease inhibition, primary qHTS; Potency, µM (titrated, usually from 24.9 µM), without a hit: at the top dose activity change, negative = inhibition, usual class: inhibitors; FRET peptide cleavage, nsP2pro, fluorescence 1 h; Q8JUX6; hit rate 1.1% among 31,000; note: nearly all actives have a fitted effect of over 60% in size
#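 FRET cleavage of 2.5 uM peptide 2 by 150 nM CHIKV protease domain at pH 8.0 (Tris, Tween 20). Compounds at 7 concentrations (up to 25 uM) preincubated 15 min. Fluorescence read after 1 h at room temperature.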
# CHIKV nsP2 cell – secondary cell-based test for CHIKV nsP2 protease inhibitors. cell-based CHIKV nsP2 protease reporter assay. hit rate 10% among 450. Potency, µM (titrated, usually from 51.1 µM), for inactives: at the top dose activity change, negative = inhibition, most hits filed as inhibitors. shares compounds with nsP2pro primary; note: nearly all actives have a fitted effect of over 70% in size
# NSP2 full ctr – selectivity test for CHIKV nsP2 protease inhibitors: full-length NSP2. shares compounds with nsP2pro primary. Full-length CHIKV NSP2 protease enzymatic counterscreen. Potency, µM (series often up to 50.7 µM), for the others: at the top dose activity change, negative = inhibition, actives largely listed as inhibitors. hit rate 39% among 410; note: nearly all actives have a fitted effect of over 65% in size
# Furin counterscr – inhibits human furin in a CHIKV nsP2 protease selectivity counterscreen. hit rate 6% among 410. AID 1964102. Recombinant human furin enzymatic counterscreen, fluorogenic substrate. shares compounds with nsP2pro primary. Potency, µM (titrated, usually from 50.6 µM), without a hit: top-dose activity change, negative = inhibition, hits mostly inhibitors
# Target sequence (P09958 whole entry, looked up): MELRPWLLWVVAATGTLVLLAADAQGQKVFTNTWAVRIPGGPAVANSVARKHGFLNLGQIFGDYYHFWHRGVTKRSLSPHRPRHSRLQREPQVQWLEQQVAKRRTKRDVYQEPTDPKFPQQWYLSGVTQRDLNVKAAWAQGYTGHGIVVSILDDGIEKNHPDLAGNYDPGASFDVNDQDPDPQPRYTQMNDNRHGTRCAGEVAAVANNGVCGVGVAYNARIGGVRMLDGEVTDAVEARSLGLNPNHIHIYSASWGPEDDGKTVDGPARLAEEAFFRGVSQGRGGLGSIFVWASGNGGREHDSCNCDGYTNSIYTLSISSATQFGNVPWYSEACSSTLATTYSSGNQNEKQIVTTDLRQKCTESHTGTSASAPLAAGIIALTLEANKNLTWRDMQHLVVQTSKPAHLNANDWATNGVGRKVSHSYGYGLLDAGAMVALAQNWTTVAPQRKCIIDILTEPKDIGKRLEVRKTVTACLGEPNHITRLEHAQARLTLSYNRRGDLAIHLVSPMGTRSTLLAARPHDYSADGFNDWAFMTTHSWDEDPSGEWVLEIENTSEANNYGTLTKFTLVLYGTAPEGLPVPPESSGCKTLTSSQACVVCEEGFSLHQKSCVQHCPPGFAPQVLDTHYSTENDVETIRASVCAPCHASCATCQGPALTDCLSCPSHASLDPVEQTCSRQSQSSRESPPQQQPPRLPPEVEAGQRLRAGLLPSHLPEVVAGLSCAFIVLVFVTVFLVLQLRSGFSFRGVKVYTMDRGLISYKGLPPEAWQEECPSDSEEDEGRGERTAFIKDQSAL
# nsP2 NS23 pep – nsP2pro inhibition on native NS2/3 peptide substrate; shares compounds with nsP2pro primary; Purified CHIKV nsP2 protease, endogenous NS2/3 peptide cleavage; Potency, µM (series often up to 51 µM), without a hit: top-dose activity change, negative = inhibition, hits mostly inhibitors; hit rate 34% among 410; note: nearly all actives have a fitted effect of over 55% in size
# Papain cs – inhibits papain in a CHIKV nsP2 protease selectivity counterscreen; shares compounds with nsP2pro primary; purified papain protease activity, enzymatic inhibition; Potency, µM (highest dose often 51 µM), without a hit: at the highest dose activity change, negative = inhibition, most hits filed as inhibitors; hit rate 5% among 410; AID 1964104
# nsP2pro confirm – CHIKV nsP2 protease inhibition, confirmatory qHTS. shares compounds with nsP2pro primary. CHIKV nsP2 protease enzymatic activity, qHTS. Potency, µM (series often up to 25.5 µM), for the others: top-dose activity change, negative = inhibition, most hits filed as inhibitors. hit rate 43% among 410. AID 1964105; note: nearly all actives have a fitted effect of over 75% in size
# HCV NS3 4A cs – HCV NS3/4A protease inhibition, counterscreen; hit rate 20% among 410; HCV NS3/4A protease biochemical counterscreen; AID 1964106; Potency, µM (highest dose often 50.9 µM), most hits filed as inhibitors; shares compounds with nsP2pro primary; note: nearly all actives have a fitted effect of over 55% in size
# Numbers without * were called inactive; i = inactive; ? = inconclusive; [ ] = dose if it differs, or a comment. Calls come from the whole dose curve. % is set by controls: 0 for no effect and ±100 for the full control effect; potency is the fitted concentration of half-maximal effect.
SMILES,nsP2pro primary,others
Cc1ccc(-n2nc(C)c([C@@H]3C=C[C@@H](NCc4ccc(F)cc4)C3)c2C)cc1Cl,20.0%[39.2 µM],
N#Cc1nc(-c2cccc3ccccc23)oc1NCc1ccccc1,-6.0%,
COc1ccccc1CN[C@H]1CCCN[C@H]1c1ccccc1,-4.1%,
c1csc(CCNc2ncnc3ccc(-c4ccc5c(c4)OCO5)cc23)c1,-10.3%,
COCCOc1cnc2ccn([C@H](C)c3nnc4c(F)cc(-c5cnn(C)c5)cn34)c(=O)c2c1,?,CHIKV nsP2 cell=3.2%;NSP2 full ctr=-25.9%;Furin counterscr=-16.7%;nsP2 NS23 pep=-13.2%;Papain cs=3.5%;nsP2pro confirm=?;HCV NS3 4A cs=i
CC(C)=CCC[C@](C)(O)[C@H]1CC[C@]2(C)[C@@H]1[C@H](O)C[C@@H]1[C@@]3(C)CC[C@H](O)C(C)(C)[C@@H]3CC[C@]12C,-27.1%,
O=C(c1cccc(OC2CN(C3CCCC3)C2)c1)N1CCCC1,0.7%,
COc1ccc(-c2csc(NC(=O)c3ccncc3NS(=O)(=O)c3ccc(C)cc3)n2)cc1,i,
COc1ccc(C(=O)Nc2cnc(-c3ccc(Cl)cc3)nc2)cc1,-0.7%,
O=C(NCCc1ccccc1)N1CC(c2noc(C3CCCN3CC3CC3)n2)C1 (stereo not given),i,
O=C1Nc2ccccc2CC12CCN2Cc1ccc(OC(F)(F)F)cc1 (stereo not given),1.7%,
COC(=O)/C=C/C12COC(C)(C)C1C(O)C(OC(C)=O)C1(C)C2CCC2(C)C(c3ccoc3)OC(=O)C3OC321 (stereo not given),?,CHIKV nsP2 cell=5.0%[17.6 µM];NSP2 full ctr=-7.5%[17.3 µM];Furin counterscr=-6.5%[17.3 µM];nsP2 NS23 pep=-15.5%[17.2 µM];Papain cs=5.4%[17.2 µM];nsP2pro confirm=-4.4%[8.62 µM];HCV NS3 4A cs=i
Cc1ccc(-c2cc(C(=O)NCc3ccc(S(C)(=O)=O)cc3)c3ccccc3n2)cc1C,-5.6%,
COc1ccc(S(=O)(=O)ON=C2C=C(C)C(=O)C(C)=C2)cc1,?,CHIKV nsP2 cell=2.24µM*;NSP2 full ctr=?;Furin counterscr=-10.9%;nsP2 NS23 pep=6.51µM*;Papain cs=9.19µM*;nsP2pro confirm=?;HCV NS3 4A cs=i
CCOc1ccc(CCNC(=O)c2cc3ncccc3n2Cc2cccc(C)n2)cc1OCC,i,
CN1CC(O)CN([S+](=O)([O-])c2cccs2)CC1=O (stereo not given),-12.0%,
O=C(O)[C@H]1O[C@@H](Oc2cc3oc(-c4ccc(O)cc4)cc(=O)c3c(O)c2O)[C@H](O)[C@@H](O)[C@@H]1O,-11.9%,
C/C=C(\C)C(=O)O[C@H]1CC2C(=C1C)[C@H]1OC(=O)[C@](C)(O)[C@]1(O)[C@H](OC(=O)CCC)C[C@@]2(C)OC(C)=O (stereo not given in full),-2.1%[10 µM],
CO/N=C(/C(=O)N[C@@H]1C(=O)N2C(C(=O)OCOC(=O)C(C)(C)C)=C(C)CS[C@H]12)c1csc(N)n1,-25.0%,
O=Cc1c(-c2ccccc2)no[n+]1[O-],3.3%,
O=C(COc1ccccc1CNc1ccc(F)cc1)Nc1ccc(Cl)cc1,29.4%,
CC1=C(c2ccc(C)c(C)c2)S(=O)(=O)N=C1N1CCC(C(=O)Nc2ccc(Cl)cc2)CC1,-11.0%,
Cc1cc(NC(=O)Nc2nnc(-c3cccnc3)s2)ccc1Br,3.2%,
CCCCCCCCCCCCCCCC(=O)OC1CCCn2c1nc(C)c(CCN1CCC(c3noc4cc(F)ccc34)CC1)c2=O (stereo not given),-7.5%,
Cc1c(C(=O)OCC2CCCCC2)[nH]c2c1C(=O)CC(c1ccc(F)cc1)C2 (stereo not given),-24.1%,
SMILES,nsP2pro primary,others
O=C(NCc1cccnc1)c1cc(CN2CCC(Cc3ccccc3)CC2)on1,i,
Oc1ccc(-c2cnc3ccc(NCc4ccco4)nn23)cc1,20.3%,
Cc1noc([C@@H]2CN(C3CCCCCC3)C[C@H]2CO)n1,2.4%,
O=C1Nc2ccccc2/C1=C\c1ccc(C(=O)O)cc1,i,
CCCCOC(=O)c1ccnc2cc(C(OCCN3CCCCC3)c3ccccc3C)sc12 (stereo not given),46.5%,
O=C1CN(Cc2ccc(-c3ccsc3)cc2)CCN1c1cc(Cl)ncn1,i,
Cn1c(=O)cc(SCC(=O)N2CCN(c3ccccc3F)CC2)c2ccccc21,-18.6%,
CN[C@@H]1[C@H](O)[C@H](O[C@@H]2[C@H](O)[C@@H](O[C@H]3O[C@H]([C@@H](C)NC)CC[C@H]3N)[C@@H](N)C[C@H]2N)OC[C@]1(C)O,8.0%[5.1 µM],
